Drawing on PubChem BioAssay (NCATS), this text covers Potency for 14 compounds.

Inconclusive results are not listed. Where a call stands in place of a potency, no number is given. Activity calls are given as the source filed them. Calls come from the whole dose curve; as a rule, active = well fitted inhibition curve with a large enough effect; inconclusive = small, poorly fitted or top-dose-only effect; inactive = no such curve, though single readings can be large or run the other way.

Assay [1] has as its target Retinaldehyde dehydrogenase 3 (Homo sapiens) (UniProt P47895). The experiment in a line: qHTS for Inhibitors of the Aldehyde Dehydrogenase Family (ALDH1A3) Primary screen (AID 2061315).
Assay [2] deals with Retinal dehydrogenase 2 (Homo sapiens) (UniProt O94788). Nature of the assay: qHTS for Inhibitors of the Aldehyde Dehydrogenase Family (ALDH1A2) Confirmation screens (AID 2061314). Note: nearly all actives have a fitted effect of over 65% in size. Note: potency is the fitted concentration of half-maximal effect.
For assay [3], the target named is Aldehyde dehydrogenase 1A1 (Homo sapiens) (UniProt P00352). The experiment in a line: qHTS for Inhibitors of the Aldehyde Dehydrogenase Family (ALDH1A1) Confirmatory screens (AID 2061316). Note: potency is the fitted concentration of half-maximal effect; nearly all actives have a fitted effect of over 65% in size.

In the case of `NC(=O)c1cccc(-c2cc(O)cc(OC(=O)NC3CCCCC3)c2)c1`, the Potency result in assay [1] is “inactive”. On the same count and under the same terms, under `Cc1cc(C)nc(NC(=S)N2CCN(c3cc(C(F)(F)F)nc4ccc(C(F)(F)F)cc34)CC2)c1` stands “inactive”. On to `O=C(O)C1NCc2[nH]cnc2C1c1ccccc1` (stereo unspecified), for which the Potency in assay [2] is 4 µM (active); in assay [3], 11.3 µM (active). For the same compound, in assay [1], the Potency entry is “inactive”. With `Cn1ncc2ccc(-c3ccc4ncnc(NCc5cccs5)c4c3)cc21`, in assay [1], the Potency result is “inactive”.

With `Cc1cc(C)nc(NC(=S)N2CCN(c3cccc(OC(F)(F)F)c3)CC2)c1`, the Potency entry in assay [1] is “inactive”. The same measure, in the same setting: with `N#Cc1c(-c2cccs2)no[n+]1[O-]` the entry was “inactive”. Same read-out and setting: under `COc1cc(F)c(S(=O)(=O)N2CCN(S(=O)(=O)c3cccs3)CC2)c(F)c1` stands “inactive”. On to `OCc1ccc(-c2ccc3ncnc(NCc4nccs4)c3c2)o1`, for which the Potency was 14.2 µM (active) in assay [2] and 4 µM (active) in assay [3]. Also, the Potency entry in assay [1] is “inactive”. With `C[C@H](NC(c1ccc(F)cc1)c1ccc2cccnc2c1O)c1ccccc1` (stereo partly specified), the Potency entry in assay [1] is “inactive”.

In the case of `Cc1c(C(=O)OCc2ccco2)[nH]c2c1C(=O)CC(c1ccco1)C2` (stereo unspecified), the results for the Potency in assay [2] and in assay [3] were 3.18 µM (active) and 1.42 µM (active), respectively. The Potency result in assay [1] is “inactive”.

For the compound `CC(C)c1cccc(-n2cnc3cc(C(=O)N4CCCCC4)ccc32)c1`, the Potency entry in assay [1] was “inactive”.

Regarding `CCOC(=O)c1c(-c2ccc(C)o2)csc1NC(=O)CSc1nnnn1-c1ccccc1`, the values for the Potency in assay [2] and in assay [3] were 5.04 µM (active) and 0.4 µM (active), respectively. For the same compound, the Potency entry in assay [1] is “inactive”. For `O=S1(=O)N=C(Sc2cccc3cccnc23)c2ccccc21`, the Potency entry in assay [2] and in assay [1] was “inactive” in each case. Further, the Potency in assay [3] was 15.9 µM (active).

As for `Cc1csc(CNc2ncnc3ccc(-c4ccc(C(C)O)o4)cc23)n1` (stereo unspecified), the Potency in assay [2] is 5.65 µM (active); in assay [3] it was 11.3 µM (active). Besides, in assay [1], the Potency entry is “inactive”.
